The full data set covers some 7,900 targets. This sample favours those with a hit. About 0.6% of all pairs of compound and target were hits.

Sequence of UniProt P54652 (P54652 whole entry, looked up): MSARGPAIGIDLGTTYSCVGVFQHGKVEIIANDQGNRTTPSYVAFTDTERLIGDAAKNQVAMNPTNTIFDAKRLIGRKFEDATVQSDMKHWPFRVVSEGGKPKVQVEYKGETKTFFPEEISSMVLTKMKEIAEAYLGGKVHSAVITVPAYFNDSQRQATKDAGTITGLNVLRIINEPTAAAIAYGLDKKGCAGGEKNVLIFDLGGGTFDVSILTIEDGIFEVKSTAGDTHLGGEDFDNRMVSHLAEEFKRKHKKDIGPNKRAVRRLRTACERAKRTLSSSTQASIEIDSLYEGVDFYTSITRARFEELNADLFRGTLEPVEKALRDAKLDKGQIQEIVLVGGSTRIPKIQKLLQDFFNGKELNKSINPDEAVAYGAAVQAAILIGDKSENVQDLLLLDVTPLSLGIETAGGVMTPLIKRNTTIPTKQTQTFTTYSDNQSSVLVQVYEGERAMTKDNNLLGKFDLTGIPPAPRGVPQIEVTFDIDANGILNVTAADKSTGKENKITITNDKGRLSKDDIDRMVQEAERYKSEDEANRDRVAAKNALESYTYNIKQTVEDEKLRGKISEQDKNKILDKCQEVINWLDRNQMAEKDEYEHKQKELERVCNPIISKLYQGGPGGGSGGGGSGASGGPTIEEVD
Sequence of UniProt Q04446 (Q04446 whole entry, looked up): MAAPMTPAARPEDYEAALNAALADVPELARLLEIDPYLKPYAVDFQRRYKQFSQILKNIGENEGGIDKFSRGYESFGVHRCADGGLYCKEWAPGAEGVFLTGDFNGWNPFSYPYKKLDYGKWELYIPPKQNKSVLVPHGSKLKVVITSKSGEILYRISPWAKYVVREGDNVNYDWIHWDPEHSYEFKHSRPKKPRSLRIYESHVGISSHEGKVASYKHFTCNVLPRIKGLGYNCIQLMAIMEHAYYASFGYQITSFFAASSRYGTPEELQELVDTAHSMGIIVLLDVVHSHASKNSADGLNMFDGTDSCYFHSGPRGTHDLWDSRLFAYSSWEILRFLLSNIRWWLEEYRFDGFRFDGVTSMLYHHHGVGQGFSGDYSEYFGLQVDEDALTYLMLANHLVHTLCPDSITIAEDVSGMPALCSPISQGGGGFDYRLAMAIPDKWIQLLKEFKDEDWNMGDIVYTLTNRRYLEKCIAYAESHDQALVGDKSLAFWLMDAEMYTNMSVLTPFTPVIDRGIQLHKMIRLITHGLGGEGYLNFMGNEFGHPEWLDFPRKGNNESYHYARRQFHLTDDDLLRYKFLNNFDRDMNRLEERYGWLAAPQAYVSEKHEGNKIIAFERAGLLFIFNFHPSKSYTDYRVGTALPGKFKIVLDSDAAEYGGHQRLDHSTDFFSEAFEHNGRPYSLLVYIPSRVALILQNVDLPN
Sequence of UniProt Q14687 (Q14687 whole entry, looked up): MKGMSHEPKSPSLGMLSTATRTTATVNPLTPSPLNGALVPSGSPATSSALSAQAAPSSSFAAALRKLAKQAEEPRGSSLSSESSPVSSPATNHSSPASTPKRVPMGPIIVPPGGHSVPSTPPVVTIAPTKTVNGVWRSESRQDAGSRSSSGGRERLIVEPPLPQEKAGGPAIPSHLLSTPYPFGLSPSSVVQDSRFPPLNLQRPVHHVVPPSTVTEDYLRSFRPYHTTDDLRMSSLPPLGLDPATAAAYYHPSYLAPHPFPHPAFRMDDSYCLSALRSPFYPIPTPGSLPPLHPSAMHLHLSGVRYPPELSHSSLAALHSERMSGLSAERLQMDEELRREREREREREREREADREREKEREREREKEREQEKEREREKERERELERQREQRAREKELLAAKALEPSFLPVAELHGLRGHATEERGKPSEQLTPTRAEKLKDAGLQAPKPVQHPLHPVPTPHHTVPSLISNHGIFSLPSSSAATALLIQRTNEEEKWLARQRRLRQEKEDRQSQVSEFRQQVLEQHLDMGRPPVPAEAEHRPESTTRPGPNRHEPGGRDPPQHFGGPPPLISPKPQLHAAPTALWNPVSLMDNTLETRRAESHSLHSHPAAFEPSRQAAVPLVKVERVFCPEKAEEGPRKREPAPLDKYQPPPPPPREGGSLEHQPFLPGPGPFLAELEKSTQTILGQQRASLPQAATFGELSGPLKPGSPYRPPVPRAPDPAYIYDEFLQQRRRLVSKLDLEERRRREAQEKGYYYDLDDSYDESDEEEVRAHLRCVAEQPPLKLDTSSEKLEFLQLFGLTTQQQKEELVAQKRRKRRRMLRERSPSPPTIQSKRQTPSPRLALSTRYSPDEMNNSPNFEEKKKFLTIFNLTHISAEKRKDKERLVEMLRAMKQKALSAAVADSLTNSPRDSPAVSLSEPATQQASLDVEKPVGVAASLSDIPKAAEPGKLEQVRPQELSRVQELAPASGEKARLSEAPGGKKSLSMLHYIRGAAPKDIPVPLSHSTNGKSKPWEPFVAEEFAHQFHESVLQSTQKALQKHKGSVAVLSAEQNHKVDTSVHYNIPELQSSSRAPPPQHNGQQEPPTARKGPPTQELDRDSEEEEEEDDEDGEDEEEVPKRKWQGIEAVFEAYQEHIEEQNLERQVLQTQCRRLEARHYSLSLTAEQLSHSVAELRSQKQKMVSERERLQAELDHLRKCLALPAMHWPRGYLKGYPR
Sequence of UniProt Q8IVV7 (Q8IVV7 whole entry, looked up): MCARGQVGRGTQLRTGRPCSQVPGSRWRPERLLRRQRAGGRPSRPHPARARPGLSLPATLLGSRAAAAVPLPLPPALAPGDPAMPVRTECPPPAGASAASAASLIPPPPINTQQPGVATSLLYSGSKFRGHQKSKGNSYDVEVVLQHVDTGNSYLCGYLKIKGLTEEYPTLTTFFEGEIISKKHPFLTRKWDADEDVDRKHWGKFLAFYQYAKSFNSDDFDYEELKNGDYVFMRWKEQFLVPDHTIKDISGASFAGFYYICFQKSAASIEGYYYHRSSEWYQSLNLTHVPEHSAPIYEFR
Sequence of UniProt P21695 (P21695 whole entry, looked up): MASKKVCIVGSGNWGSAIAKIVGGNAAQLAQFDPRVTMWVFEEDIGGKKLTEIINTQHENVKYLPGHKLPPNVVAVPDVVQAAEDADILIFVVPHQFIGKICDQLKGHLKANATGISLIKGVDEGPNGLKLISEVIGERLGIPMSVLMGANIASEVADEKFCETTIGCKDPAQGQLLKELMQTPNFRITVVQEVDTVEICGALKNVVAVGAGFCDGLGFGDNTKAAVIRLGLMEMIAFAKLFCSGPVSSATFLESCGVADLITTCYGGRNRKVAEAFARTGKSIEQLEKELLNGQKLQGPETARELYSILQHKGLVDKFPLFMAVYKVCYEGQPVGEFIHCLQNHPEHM
Sequence of UniProt P02679 (P02679 whole entry, looked up): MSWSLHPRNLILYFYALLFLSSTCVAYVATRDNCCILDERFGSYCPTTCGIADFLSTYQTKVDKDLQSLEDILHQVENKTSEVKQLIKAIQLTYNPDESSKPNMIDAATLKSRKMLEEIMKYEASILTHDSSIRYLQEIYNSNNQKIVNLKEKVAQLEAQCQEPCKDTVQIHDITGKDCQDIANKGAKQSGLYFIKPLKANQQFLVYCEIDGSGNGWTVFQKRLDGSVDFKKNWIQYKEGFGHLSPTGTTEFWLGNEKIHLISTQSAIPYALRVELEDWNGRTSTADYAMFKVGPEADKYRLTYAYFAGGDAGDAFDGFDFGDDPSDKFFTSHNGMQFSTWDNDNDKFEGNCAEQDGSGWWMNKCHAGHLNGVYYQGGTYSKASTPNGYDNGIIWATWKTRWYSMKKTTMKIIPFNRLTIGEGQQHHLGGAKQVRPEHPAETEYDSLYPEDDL
Sequence of UniProt Q53T59 (Q53T59 whole entry, looked up): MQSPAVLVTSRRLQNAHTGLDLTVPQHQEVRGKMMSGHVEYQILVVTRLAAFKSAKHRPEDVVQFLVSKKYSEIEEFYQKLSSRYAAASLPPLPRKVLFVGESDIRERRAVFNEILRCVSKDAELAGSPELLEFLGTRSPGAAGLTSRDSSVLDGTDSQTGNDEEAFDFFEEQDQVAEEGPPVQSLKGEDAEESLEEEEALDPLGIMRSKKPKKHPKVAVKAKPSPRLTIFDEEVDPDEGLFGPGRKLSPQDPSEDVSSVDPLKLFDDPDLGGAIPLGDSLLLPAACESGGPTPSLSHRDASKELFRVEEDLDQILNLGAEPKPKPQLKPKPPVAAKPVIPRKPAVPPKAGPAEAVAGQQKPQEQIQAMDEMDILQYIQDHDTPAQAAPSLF
Sequence of UniProt O60725 (O60725 whole entry, looked up): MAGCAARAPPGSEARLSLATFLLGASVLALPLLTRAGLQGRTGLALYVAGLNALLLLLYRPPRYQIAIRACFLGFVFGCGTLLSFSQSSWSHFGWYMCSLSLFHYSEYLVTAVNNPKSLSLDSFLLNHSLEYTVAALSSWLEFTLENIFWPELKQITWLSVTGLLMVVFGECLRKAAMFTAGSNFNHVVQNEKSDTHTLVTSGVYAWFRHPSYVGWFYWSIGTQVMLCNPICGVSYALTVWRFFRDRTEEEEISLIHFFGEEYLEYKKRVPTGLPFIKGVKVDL
Sequence of UniProt Q01628 (Q01628 whole entry, looked up): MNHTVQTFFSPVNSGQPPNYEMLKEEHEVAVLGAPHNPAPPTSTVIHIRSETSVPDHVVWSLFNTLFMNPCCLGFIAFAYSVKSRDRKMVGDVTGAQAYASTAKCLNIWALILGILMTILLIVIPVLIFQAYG
Sequence of UniProt Q9UK97 (Q9UK97 whole entry, looked up): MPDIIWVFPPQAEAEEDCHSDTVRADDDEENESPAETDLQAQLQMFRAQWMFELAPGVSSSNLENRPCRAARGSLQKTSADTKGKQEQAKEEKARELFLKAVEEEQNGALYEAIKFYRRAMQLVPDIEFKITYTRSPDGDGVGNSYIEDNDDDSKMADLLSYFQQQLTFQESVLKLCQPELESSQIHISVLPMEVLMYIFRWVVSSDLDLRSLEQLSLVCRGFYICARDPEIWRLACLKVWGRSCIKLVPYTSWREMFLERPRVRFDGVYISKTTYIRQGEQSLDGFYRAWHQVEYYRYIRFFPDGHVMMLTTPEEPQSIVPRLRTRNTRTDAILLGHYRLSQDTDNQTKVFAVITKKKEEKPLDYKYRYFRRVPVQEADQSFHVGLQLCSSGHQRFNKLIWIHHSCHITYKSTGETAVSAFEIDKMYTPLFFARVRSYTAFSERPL

Compound in the assay: Cc1ccc(C(=O)N(CCCN)[C@@H](c2nc3cc(Cl)ccc3c(=O)n2Cc2ccccc2)C(C)C)cc1 [ispinesib]
Description: log2 fold change, soluble protein after heating vs DMSO (PISA); higher = thermal stabilisation; K562 cells, 10 uM, 30 min; active = over 0.2 and 3.5 SD of the protein, either way, in both replicates (recomputed). The method, boiled down:
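K562 cells (2×10^6 cells/mL) were treated with 10 μM compound for 30 min, and aliquots were heated for 3 min over 48°C-58°C. Pooled aliquots were extracted in PBS with 0.5% NP-40 at 4°C, and the supernatant after 21,000xg for 90 min was measured by TMTpro 16plex LC-MS/MS with channel sums equalised. Reported thermal stability, relative to control samples and from duplicates, is a log2 fold change.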
For the target GBE1 (UniProt Q04446), the log2 fold change is -0.286 (inactive). As for GOLGA8R (UniProt I6L899), the figure is -0.038 (inactive); as for HS1BP3 (UniProt Q53T59), -0.165 (inactive). As for ICMT (UniProt O60725), the figure is -0.42 (inactive).

Take FGG (UniProt P02679): the log2 fold change was -0.052 (inactive). Turning to IFITM3 (UniProt Q01628), the log2 fold change is 0.07 (inactive). Regarding FCHO1 (UniProt O14526), the log2 fold change was -0.264 (inactive). As for FHOD1 (UniProt Q9Y613), the figure is -0.193 (inactive); as for FBXO9 (UniProt Q9UK97), -0.057 (inactive); as for FMR1 (UniProt Q06787), -0.022 (inactive).

Consider HAUS4 (UniProt Q9H6D7), for which the log2 fold change is -0.259 (inactive). As for FCF1 (UniProt Q9Y324), the log2 fold change was -0.095 (inactive). As for GPD1 (UniProt P21695), the figure is 0.046 (inactive). The result for GDE1 (UniProt Q9NZC3) reads 0.051 (inactive); that for GSTT1 (UniProt P30711), 0.026 (inactive).

In the case of GID4 (UniProt Q8IVV7), the log2 fold change was 0.044 (inactive). As for GPS2 (UniProt Q13227), the figure is 0.31 (active); as for HNRNPK isoform 3 (UniProt P61978), 0.014 (inactive); as for IFNGR1 (UniProt P15260), -0.041 (inactive). As for HDAC10 (UniProt Q969S8), the figure is 0.065 (inactive); as for FAT2 (UniProt Q9NYQ8), -0.006 (inactive). With GGA2 (UniProt Q9UJY4), the log2 fold change was -0.177 (inactive).

On to GSE1 (UniProt Q14687), for which the log2 fold change is -0.066 (inactive). As for HSPA2 (UniProt P54652), the figure is -0.025 (inactive); as for FYB1 isoform 3 (UniProt O15117), -0.083 (inactive).

For the origin of these results see the supplement of paper PMC10849652.
